Data on 14 molecules can be found in PubChem BioAssay (NCI).

About 83,000 compounds went through this panel and 20% of them were active in at least one assay; those are over-represented in the sample as a whole.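 Each cell line was grown in a 96-well plate and treated with one concentration of compound for 48 hours. Values below 10 were considered active.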 Values without a mark were called inactive. The source made the active and inactive calls.

Among the test systems are T-47D breast; BT-549 breast; MDA-MB-435 melanoma; SW-620 colon; MCF7 breast; HCT-116 colon; HCC-2998 colon; KM12 colon.
Holding throughout (assay): NCI-60 one-dose screen, 48 h (100 = growth as untreated, 0 = no growth, -100 = all killed)
What all share (settings): 10 µM unless noted

For `CCN1C(=O)N(CC)C2C1NC(=S)N2/N=C/C=C/c1ccccc1` (configuration not stated), the growth is 46.5% in the test on T-47D breast; -10.3% (active) in the test with BT-549 breast; -42.1% (active) in the test on MDA-MB-435 melanoma; 25.6% with SW-620 colon; 13.8% with MCF7 breast; 5.71% (active) in the test with HCT-116 colon. Moreover, the growth in the test on HCC-2998 colon is 19%; with KM12 colon it was 8.65% (active).
For the molecule `COc1ccc(C(c2cc(OC)c(OC)c(OC)c2)n2cncn2)cc1O` (configuration not stated), the growth in the test on T-47D breast is 35%; in the test with BT-549 breast, 11.3%; in the test on MDA-MB-435 melanoma it was -46.2% (active); in the test on SW-620 colon, 29.1%; in the test on MCF7 breast, 17.9%; in the test with HCT-116 colon it was 7.25% (active). Moreover, the growth was 25.3% with HCC-2998 colon and 21.8% in the test with KM12 colon.
As to `C=CCOC(=O)C1=C(C)N(CC)C(=O)N(CC)C1c1c(Cl)n(C)c2ccccc12` (configuration not stated), the growth is 87.6% with T-47D breast; 89.9% in the test with BT-549 breast; 89.1% with MDA-MB-435 melanoma; 84.6% with SW-620 colon; 79% in the test with MCF7 breast; 85.8% in the test on HCT-116 colon. Moreover, the growth with HCC-2998 colon was 78%; in the test on KM12 colon, 68.6%.
With `O=c1c(/C=C/c2c(O)ccc3ccccc23)nnc2sc(-c3cccc([N+](=O)[O-])c3)nn12`, the growth in the test with T-47D breast was 33.6%; with BT-549 breast, 65.1%; in the test with MDA-MB-435 melanoma, 47.5%; with SW-620 colon it was 32.5%; in the test on MCF7 breast it was 27.4%; in the test with HCT-116 colon, 10.5%. The growth in the test on HCC-2998 colon is 60.9%; in the test with KM12 colon, 37.2%.
Consider `O=c1n(C2OC(CO)C(O)C2O)ccc2nccn12` (configuration not stated), for which the growth is 118% in the test on T-47D breast; 121% in the test with BT-549 breast; 102% in the test with MDA-MB-435 melanoma; 94.4% in the test with SW-620 colon; 94.1% in the test on MCF7 breast; 112% in the test on HCT-116 colon. Besides, the growth in the test on HCC-2998 colon was 110%; in the test on KM12 colon, 103%.
For `CS(=O)(=O)Nc1cc(-c2ccc3ncnc(Nc4cccc(Cl)c4)c3c2)cnc1Cl`, the growth with T-47D breast is -22.9% (active); with BT-549 breast it was -15.5% (active); in the test with MDA-MB-435 melanoma, 8.58% (active); with SW-620 colon, 11.5%; with MCF7 breast, 5.3% (active); with HCT-116 colon, -26.9% (active). Besides, the growth in the test with HCC-2998 colon is 2.63% (active); in the test on KM12 colon, 5.4% (active).
For the molecule `COc1cc2cc(Oc3ccc(NC(=O)Nc4ccc(Cl)c(Cl)c4)cc3)c(C)nc2cc1OCCN1CCCCC1`, the growth in the test with T-47D breast was 85.9%; in the test with BT-549 breast it was 88.1%; in the test with MDA-MB-435 melanoma, 74.2%; in the test on SW-620 colon it was 14.4%; in the test on MCF7 breast, 55.9%; in the test with HCT-116 colon, 91.3%. In addition, the values for the growth in the test with HCC-2998 colon and with KM12 colon were 104% and 63.3%, respectively.
With `COC(=O)CCc1c(/C=C2\N=C(c3ccc[nH]3)C=C2OC)[nH]c(C)c1C(=O)OCc1ccccc1`, the growth with T-47D breast was -2.41% (active); in the test with BT-549 breast it was 1.79% (active); in the test on MDA-MB-435 melanoma it was 2.53% (active); with SW-620 colon, 3.31% (active); in the test on MCF7 breast it was 7.6% (active); in the test with HCT-116 colon, -9.83% (active). For the same molecule, the results for the growth in the test on HCC-2998 colon and in the test with KM12 colon were 22.8% and 10.6%, respectively.
For the molecule `CCN1CCN(c2nc(NNC(=O)c3ccc(OC)cc3)nc(N3CCN(C(c4ccccc4)c4ccccc4)CC3)n2)CC1`, the growth is 43.4% in the test with T-47D breast; 81.1% with BT-549 breast; 18.3% with MDA-MB-435 melanoma; 32.4% in the test with SW-620 colon; 15.9% in the test on MCF7 breast; 20.8% with HCT-116 colon. Moreover, the growth in the test on HCC-2998 colon was 21.3%; in the test with KM12 colon it was 36.9%.
On to `O=C1C=CC2(O)OC(c3ccccc3)CC(=O)C2=C1O` (configuration not stated), for which the growth is 83.6% with T-47D breast; 74% in the test on BT-549 breast; 87.7% with MDA-MB-435 melanoma; 102% with SW-620 colon; 86% with MCF7 breast; 82.9% with HCT-116 colon. Moreover, the growth was 101% in the test on HCC-2998 colon and 15.9% with KM12 colon.
On to `CCCCCCCCOC(=O)c1c(C)[nH]c(/C=C2\N=C(c3ccc[nH]3)C=C2OC)c1C`, for which the growth in the test on T-47D breast is 4.23% (active); with BT-549 breast, 10.4%; in the test with MDA-MB-435 melanoma it was -19.4% (active); in the test with SW-620 colon it was 5.83% (active); in the test on MCF7 breast, -58.1% (active); in the test on HCT-116 colon it was -83.5% (active). Also, the growth with HCC-2998 colon is -26.4% (active); in the test on KM12 colon, 0.693% (active).
On to `COc1cc(/C=C2\CN(S(=O)(=O)c3ccc(C)cc3)C/C(=C\c3cc(CN4CCCC4)c(O)c(OC)c3)C2=O)cc(CN2CCCC2)c1O`, for which the growth in the test with T-47D breast is 40%; with BT-549 breast it was 12.7%; in the test with MDA-MB-435 melanoma, -76.8% (active); in the test with SW-620 colon, -68.1% (active); in the test with MCF7 breast, -25.5% (active); with HCT-116 colon it was -91.7% (active). The growth with HCC-2998 colon is -89.5% (active); in the test with KM12 colon, -63.9% (active).
In the case of `Cc1ccc(S(=O)(=O)N(CCC(=O)O)c2ccccc2)cc1`, the growth with T-47D breast was 100%; in the test on BT-549 breast, 93.2%; in the test on MDA-MB-435 melanoma it was 107%; in the test on SW-620 colon it was 104%; with MCF7 breast, 91.8%; in the test on HCT-116 colon it was 95.1%. Moreover, the growth with HCC-2998 colon is 112%; in the test on KM12 colon, 98.9%.
For `CCN(CC)CCCNc1cc(OC)cc2cccnc12`, the growth was 93.3% with T-47D breast; 112% in the test on BT-549 breast; 115% with MDA-MB-435 melanoma; 101% in the test with SW-620 colon; 64% in the test on MCF7 breast; 100% in the test on HCT-116 colon. Also, the growth is 111% with HCC-2998 colon and 96.9% in the test on KM12 colon.
